These results are taken from PubChem BioAssay AID1527 (The Scripps Research Institute Molecular Screening Center, 2009).

In all, about 290,000 compounds went through this assay and about 2,600 (0.9%) were called active. This excerpt belongs to a sample that is enriched for actives. Values without a mark were called inactive.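 How the source made its calls: active means inhibition above the mean of all tested compounds plus 3 SD, cutoff set per screening run (cut at about 7.5% in these data); inactive means the rest.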

The experiment has as its system VIM-2 metallo-beta-lactamase (Pseudomonas aeruginosa). Kind of experiment: VIM-2 metallo-beta-lactamase inhibitors, primary screen, biochemical, epi-absorbance readout, Pseudomonas aeruginosa enzyme (AID 1527).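 Further: red hydrolysis product quenches plate fluorescence so inhibitors raise well fluorescence; 0% = enzyme with DMSO and 100% = DMSO without enzyme.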 The settings on record: purified VIM-2, nitrocefin hydrolysis, epi-absorbance fluorescence; at 5.6 µM; hits give high values.
Usually inhibition stands for the change of the read-out against control, counted positive when it falls. With `O=C(NNS(=O)(=O)c1ccccc1)c1cnn(-c2ccc(Cl)cc2)c1C(F)(F)F`, the inhibition is -0.91%. Take `Cc1ccc(CNC(=O)c2ccc(CS(=O)Cc3cccc(Cl)c3)o2)cc1` (stereo not drawn): the inhibition is -2.03%. In the case of `Nc1c(C(=O)c2cccs2)sc2nsc(SCCN3CCCCC3)c12` it was 13.6% (active); in that of `COc1ccc(/C=C/C(=O)NC(=S)N2CCCC(C(N)=O)C2)cc1` (stereo not drawn), -3%. Turning to `COc1ccc2c(c1OC)C(=O)N(c1ccc(O)cc1)C2`, the inhibition was -1.4%. In the case of `Cc1cc(=O)oc2c(C)c(OC(C)C(=O)NC3CCN(Cc4ccccc4)CC3)ccc12` (stereo not drawn), the inhibition was 2.37%. As for `Cn1c2ccccc2c(=O)c2c(O)cccc21`, the inhibition was 16.8% (active). In the case of `O=C(CNC(=O)OCc1ccccc1)Oc1cc2oc(=O)cc(-c3ccccc3)c2cc1Cl` it was 2.38%; in that of `Cc1cc(Cl)nc(NC(=O)Nc2cccc(Cl)c2)n1`, 1.05%; in that of `CCn1c(C(O)c2cc(OC)ccc2OC)nc2ccccc21` (stereo not drawn), -0.51%. In the case of `Cc1ccccc1-c1n[nH]c(=S)n1/N=C/c1ccc(-c2ccccc2Br)o1`, the inhibition was -6.24%. On to `CCc1cc(C(N)=O)c(NC(=O)c2ccc(OC)cc2)s1`, for which the inhibition is -2.73%.

In the case of `Cc1cc(S(=O)(=O)NCc2ccccn2)c(Cl)cc1Cl`, the inhibition was -1.51%. In the case of `CNC(=O)c1ccsc1NC(=O)c1ccc(S(=O)(=O)N2CCOCC2)cc1` it was 18.2% (active). As for `CCc1nc2oc3ccccc3c(=O)c2c(=O)n1Cc1ccc(OC)cc1`, the inhibition is -2.13%. For `O=C(NCCCN1CCOCC1)c1cnn2c(-c3ccccc3)cc(-c3ccccc3)nc12`, the inhibition was 23.4% (active).

With `COc1ccc(-c2cc(C(=O)N(C)Cc3ccc(OC)c(OC)c3OC)c3ccccc3n2)cc1OC`, the inhibition is -3.53%. With `COc1ccccc1C(=O)Nc1ccnn1C1CCN(C(=O)C(C)(C)C)CC1`, the inhibition was -0.24%. In the case of `O=C(Oc1c(-c2ccco2)oc2ccccc2c1=O)c1cccnc1` it was 0.08%. Turning to `COc1cc(CN2CCN(Cc3ccc(C)cc3)CC2)c([N+](=O)[O-])cc1OC`, the inhibition was 0.03%.

`C/C(=N\NC(=O)C1(C)CC1(Br)Br)c1ccc(C)cc1C` (stereo not drawn): the inhibition was -0.97%. In the case of `COc1ccc(Cl)cc1C(=O)NNC(=O)c1nc2nc(C)cc(C)n2n1` it was 10.3% (active); in that of `CCN(CC)CCCNC(=O)COc1ccc2oc3c(c2c1)CCCC3`, -0.12%. For the molecule `CC(C)[C@H](NC(=O)N1CC(=O)Nc2ccccc21)C(=O)N[C@@H](Cc1c[nH]c2ccccc12)C(=O)O`, the inhibition is -2.42%.

Take `CS(=O)(=O)N1CCCC(C(=O)Nc2ccccc2C(F)(F)F)C1` (stereo not drawn): the inhibition was -0.2%.

Turning to `C=CCOc1cccc(C2C(C(=O)c3ccc(C)o3)=C(O)C(=O)N2CCCn2ccnc2)c1` (stereo not drawn), the inhibition is -2.31%. In the case of `CC(CC(=O)N1CCN(c2ccccc2)CC1)S(=O)(=O)c1ccc2c(c1)NC(=O)CS2` (stereo not drawn) it was -2.34%.

For `Cc1cc(=O)oc2c(C)c(OCC(=O)NCCN3CCOCC3)ccc12`, the inhibition was 5.03%. On to `Cc1cc(Cl)c2oc(C(=O)NC(C)c3ccncn3)c(C)c2c1` (stereo not drawn), for which the inhibition is -1.68%. In the case of `CN1CCN(c2ccc(NC(=O)c3ccccc3)cc2)CC1` it was 5.59%. In the case of `O=C(NCC1CCCO1)c1ccccc1-c1nc(-c2ccccc2Cl)no1` (stereo not drawn) it was -2.71%; in that of `O=C(Cc1cccs1)Nc1nnc(SCc2ccc(F)cc2)s1`, 0.7%; in that of `CCOCCCNc1c(CC)c(C)c(C#N)c2nc3ccccc3n12`, 12.7% (active). Regarding `O=C(NC1CC1)c1ccc2c(c1)NC(=O)c1ccccc1S2`, the inhibition is 1.27%.

For `NC(=O)c1cc2ccccc2o/c1=N/NC(=O)c1cccc(F)c1`, the inhibition is -3.88%. Regarding `CN1CCN(c2cc3c(cc2F)c(=O)c(C(=O)O)cn3CCF)CC1`, the inhibition is -0.28%. As for `COC(=O)CN1C(=O)[C@H]2[C@@H](C3CC3)N3C(=O)CN(Cc4ccc(-c5ccccc5)cc4)C(=O)[C@@]3(Cc3ccccc3)[C@H]2C1=O`, the inhibition is -2.72%. In the case of `CCCc1[nH]nc2c1C(c1c(C)nn(-c3ccccc3)c1Cl)C(C#N)=C(N)O2` (stereo not drawn) it was -2.17%; in that of `Cc1ccc2[nH]c(=O)c(CC(=O)O)c(-c3ccccc3)c2c1`, -3.01%; in that of `CSc1cccc(NC(=O)CN2C(=O)COc3ccc(S(=O)(=O)N4CCOCC4)cc32)c1`, -1.26%. In the case of `O=C1Nc2cc(C(=O)N3CCC(N4CCCCC4)CC3)ccc2S/C1=C\c1ccccc1` it was 27.9% (active); in that of `CCC(=O)NCc1cc(-c2nn(C)c(=O)c3ccccc23)ccc1OC`, 1.81%. For `O=C1/C(=C/c2ccc3c(c2)OCO3)Oc2cc(OCC(=O)N3CC(O)C[C@H]3C(=O)O)ccc21` (stereo partly drawn), the inhibition was -0.7%. Regarding `CCCCN(C)CCCNC(=O)c1cc(-c2cccs2)nc2ccccc12`, the inhibition was -1.4%. In the case of `CCn1c(=N)c(C(=O)NCCCOC)cc2c(=O)n3cccc(C)c3nc21`, the inhibition is 10.5% (active). In the case of `Brc1ccccc1C1N=C(c2ccccc2)NO1` (stereo not drawn) it was -2.78%. On to `O=C(N/N=C/c1cccc([N+](=O)[O-])c1)C1CC(=O)N(c2ccc(Br)cc2)C1` (stereo not drawn), for which the inhibition is -1.97%.

With `O=C(/C=C/c1cccc(C(F)(F)F)c1)N1CCN(c2ccccn2)CC1`, the inhibition is -1.71%.

On to `Cc1cccn2c(=O)c3cc(C(=O)NCC4CCCO4)c(=N)n(Cc4ccc(F)cc4)c3nc12` (stereo not drawn), for which the inhibition was 5.79%. Regarding `CCc1cc(=O)oc2cc(C)cc(OCC(=O)N3CCC[C@@H]3C(=O)O)c12`, the inhibition is 14.5% (active). In the case of `CN1CCN(C(=O)CCc2ncc(C(F)(F)F)cc2Cl)CC1` it was 7.72% (active); in that of `COc1ccc(CCn2c(=N)c(C(=O)NCc3ccco3)cc3c(=O)n4cccc(C)c4nc32)cc1`, -1.42%. As for `COc1ccc(/C=N/S(=O)(=O)c2ccccc2)cc1OC`, the inhibition is 2.08%.

Take `COc1cc(/C=C2\SC(=O)NC2=O)ccc1OCc1ccc(Cl)nc1`: the inhibition is -1.77%. In the case of `CCCc1[nH]nc2c1C(C1CC=CCC1)C(C#N)=C(N)O2` (stereo not drawn) it was 1.47%; in that of `CN(C)c1cc(-c2ccc(F)cc2)oc(=O)c1Cl`, -0.81%. In the case of `Cc1nc(N=C(N)N)nc2c(C)cccc12` it was 8.56% (active); in that of `O=C(CCc1ccccc1)NNC(=O)COc1ccc(Cl)cc1`, -4.89%; in that of `CC(=O)c1ccc(Cc2ncc(C(F)(F)F)cc2Cl)s1`, -0.62%. As for `Cc1cc(=O)oc2c(C(=O)c3ccccc3)c(OCC(N)=O)ccc12`, the inhibition was -0.26%. In the case of `C=CCOCCN(C)C1=NS(=O)(=O)c2ccccc21` it was -0.19%. In the case of `Cc1cc(NC(C)C)n2c(nc3ccccc32)c1C#N` it was 6.91%; in that of `CCN(CCn1cccn1)Cc1nc(-c2ccc(C(=O)OC)cc2)no1`, 0.55%; in that of `COc1ccc(CCNC(=O)c2ccc3c(c2)NC(=O)C(N2CCOCC2)S3)cc1OC` (stereo not drawn), 0.07%. Turning to `Cc1cc(C)c2nc3nc(C)cc(C)c3c(N)c2c1`, the inhibition was 23.4% (active).

Turning to `Cc1cc(Cl)ccc1OCCCC(=O)NCc1ccncc1`, the inhibition was -1.05%. In the case of `CCCN(CCC)CCNC(=O)c1cc2c(C)nc3ccccc3c2o1` it was 10.2% (active); in that of `CCOC(=O)c1ccc2c(c1)nc(C)n2CC`, -4.24%.

Regarding `COc1cccc(NC(=O)C(=O)c2cn(CC(=O)N3CCOCC3)c3ccccc23)c1`, the inhibition is 1.81%. As for `CC(C)c1cc(NCc2ccccn2)n2c(nc3ccccc32)c1C#N`, the inhibition was 3.25%. In the case of `Cn1c(-c2sccc2OCc2cccc(C(F)(F)F)c2)n[nH]c1=S` it was 27% (active); in that of `Cc1cc(NC(=O)c2ccc(F)cc2)ccc1NC(=O)c1ccco1`, -3.06%. In the case of `CCCCn1c(-c2cccc(C)c2)nc2cc3[nH]c(=O)c(C(C)C)nc3cc21` it was -2.3%; in that of `COc1ccc(/C=C2\SC(=S)N(CCC(=O)Nc3ccccn3)C2=O)cc1OC`, -0.57%; in that of `COc1nc(N=C(N)N)nc2c(C)cccc12`, 14.3% (active). With `COc1cccc2c(O)cc(=O)n(C)c12`, the inhibition is -2.19%. In the case of `COc1cc(NS(=O)(=O)c2ccc(NC(=O)c3ccc([N+](=O)[O-])cc3)cc2)ncn1` it was -1.86%. In the case of `CC(=O)c1ccc2c(ccc3ccccc32)c1` it was -0.35%; in that of `C=CCNC(=S)NNC(=O)c1cc(Cl)ccc1OC`, -5.71%; in that of `CCC1CCCCN1CCCNC(=O)c1cc2c(Cl)nc3ccccc3c2s1` (stereo not drawn), 19.5% (active). Take `O=C1C2C3C=CC(C4CC34)C2C(=O)N1/N=C/c1ccc(-c2ccccc2[N+](=O)[O-])o1` (stereo not drawn): the inhibition was -0.54%.

Regarding `CCOCCCNc1nc(-c2ccccc2)nc2ccccc12`, the inhibition is 1.44%. As for `Cc1ccccc1N1CCN(CCCN2C(=O)C3CCCCN3C2=O)CC1` (stereo not drawn), the inhibition is 0.15%. In the case of `O=C(CCCCCn1c(=S)[nH]c2cc3c(cc2c1=O)OCO3)N1CCN(c2ccc(F)cc2)CC1` it was -4.83%; in that of `Fc1ccc(-c2ccc(-c3nn4c(-c5ccco5)nnc4s3)o2)cc1`, -1.72%; in that of `CN1C(=O)c2cccc3c(N)ccc(c23)C1=O`, 50.1% (active). In the case of `Cc1c(OC(C)C(=O)N[C@@H](Cc2ccccc2)C(=O)O)ccc2c3c(c(=O)oc12)CCCC3` (stereo partly drawn) it was 6.52%; in that of `Cc1nnc(SCC(=O)NCc2cccs2)[nH]c1=O`, -0.38%; in that of `O=C(N/N=C/c1cccnc1)c1ccc(NC(=O)c2ccc(F)cc2)cc1`, -0.77%. Turning to `CC1CCCCC1NC(=O)CCS(=O)(=O)c1ccc2c(c1)NC(=O)CO2` (stereo not drawn), the inhibition was -1.17%. Turning to `O=C(N/N=C/c1ccc(Cl)c(Cl)c1)c1ccc2nc[nH]c2c1`, the inhibition was -1.16%.

As to `COc1ccc(OC)c(-n2c(-c3ccn[nH]3)n[nH]c2=S)c1`, the inhibition was -0.56%. As for `CC(C)(C)NC(=O)CSC(=Nc1ccccc1F)NC#N`, the inhibition was -1.17%.
